{"source": "ChEMBL document CHEMBL1157539", "about": "“Thousands of chemical starting points for antimalarial lead identification” (Nature, 2010)", "note": "The full ranking holds about 13,000 compounds; the median of “IFI” is about 4, and the highest 2% start at about 17. This excerpt belongs to a sample that is enriched for the highest values.", "data": [{"assay": "GSK_TCMDC: Inhibition Frequency Index (IFI). The number of non-kinase HTS assays where a compound showed > 50 % inhibition, expressed as a percentage of the number of such assays in which the compound was tested", "assay_type": "functional", "units": {"IFI": "%"}, "values": [{"smiles": "COc1ccc(O)c(C(=O)c2cc(C#N)c(=O)n(-c3ccc(Oc4ccccc4)cc3)c2)c1", "IFI": 3.52}, {"smiles": "CC1CN(c2cccc3c2nc(-c2cncc(C#N)c2)n3CCNCc2ccccc2)CC(C)O1", "note": "(centres undefined)", "IFI": 0}, {"smiles": "O=C(/C=C/c1ccccc1Cl)Nc1ccc(Br)c(OCCN2CCCCC2)c1", "IFI": 5.52}, {"smiles": "CCn1c(C(C)C)cc2c3c(N)nc(N)nc3ccc21", "IFI": 2.88}, {"smiles": "Cc1ccc(NC(=O)c2cc(S(=O)(=O)NC(C)(C)C)ccc2C)nc1", "IFI": 0}, {"smiles": "Cc1cc(N)c2cc(NC(=O)c3cc4ccccc4s3)ccc2n1", "IFI": 6.12}, {"smiles": "OC(c1cc(C(F)(F)F)nc2c(F)cccc12)C1CCCCN1", "note": "(centres undefined)", "IFI": 0}, {"smiles": "N=C(Nc1ccccc1)Nc1cccc(Cc2ccc([N+](=O)[O-])cc2)n1", "IFI": 19.9}, {"smiles": "CC(C)COc1ccc(Cl)cc1Cc1ccc(-c2nc3c(F)cccc3[nH]2)o1", "IFI": 15.5}, {"smiles": "Cc1cc(NCCc2ccccc2)nc(NC(=N)Nc2cccc(F)c2)n1", "IFI": 6.77}, {"smiles": "Nc1nc(O)c2c(n1)CCc1c(Br)cccc1-2", "IFI": 2.31}, {"smiles": "NC(=O)c1cccc(C(=O)Nc2cccc(-c3ccc(-c4nc5cc(C(F)(F)F)ccc5[nH]4)cc3)c2)c1", "IFI": 6.67}, {"smiles": "Cc1ccccc1Nc1nc(Nc2ccccc2)c2ccccc2n1", "IFI": 3.65}, {"smiles": "Nc1nc(N)c2c(ccc3c2ccn3Cc2ccc3c(c2)OCO3)n1", "IFI": 6.67}, {"smiles": "CCCCNc1cc(NCCCC)c2c(n1)[nH]c1ccccc12", "IFI": 19.4}, {"smiles": "Cc1ccc(NC(=O)Nc2ccccc2)cc1-c1ccc(C(=O)Nc2ccncc2)cc1", "IFI": 25.7}, {"smiles": "COc1ccccc1CCN(C)CCN1CCC(NC(=O)c2ccc(-c3ccc(C(F)(F)F)cc3)cc2)CC1", "IFI": 6.19}, {"smiles": "CC(C)N1CCN(C(CN2CCN(CCCOc3cccc(-c4ccccc4)c3)CC2)c2ccc(F)cc2)CC1", "note": "(centres undefined)", "IFI": 16}, {"smiles": "CC(C)CNCc1ccc(-c2cccc(CNc3ccc4ncccc4c3)c2)cc1", "IFI": 8.51}, {"smiles": "O=C(NCCc1cccc(Cl)c1Cl)c1cnc(N2CCN(c3ccncc3)CC2)c(Cl)c1", "IFI": 20}, {"smiles": "CCNc1cc(C)nc(Nc2ccc(NS(=O)(=O)c3ccccc3)cc2)n1", "IFI": 20.4}, {"smiles": "N=C(/N=C(/NCCCCCCN/C(=N\\C(=N)Nc1ccc(Cl)cc1)N1CCCCC1)N1CCCCC1)Nc1ccc(Cl)cc1", "IFI": 10.9}, {"smiles": "CCCOc1ccc(CCCON2C(N)=NC(N)=NC2(C)C)cc1", "IFI": 6.29}, {"smiles": "Cc1[nH]c(C)c(-c2ccc(-c3ccc(OC(F)(F)F)cc3)nc2)c(=O)c1Cl", "IFI": 1.69}, {"smiles": "O=C(Nc1ccc(Br)cc1)c1cc(Br)ccc1NS(=O)(=O)c1ccc(C(F)(F)F)cc1", "IFI": 25}, {"smiles": "COc1cc2cc(C(=O)Nc3ccccc3)c(N)nc2cc1OC", "IFI": 1.28}, {"smiles": "Cc1ccc2c(=NN=Cc3cccc(F)c3)cc(C)[nH]c2c1", "IFI": 5.15}, {"smiles": "O=C(Nc1ccc(Cl)c(Cl)c1)Nc1ccccc1N1CCNCC1", "IFI": 15}, {"smiles": "CCN(CC)CCCNC(=O)/C(=C/C=C/c1cc2cc(Cl)c(Cl)cc2[nH]1)OC", "IFI": 8.46}, {"smiles": "CC(Cc1ccc(OCCN2CCN(c3ccc(Cl)cc3)CC2)cc1)NCC(O)c1cccc(C(F)(F)F)c1", "note": "(centres undefined)", "IFI": 18.1}, {"smiles": "O=C(/C=C/c1ccc(Cl)c(Cl)c1)NCCCCCN1CCCC(CNC(=O)Nc2ccc(C(F)(F)F)cc2)C1", "note": "(centres undefined)", "IFI": 17.7}, {"smiles": "FC(F)(F)COc1ccc(CNCCCCCCNCc2ccc(OCC(F)(F)F)c3ccccc23)c2ccccc12", "IFI": 21}, {"smiles": "CCC(C)c1ccc(NC(=O)C(C)c2ccc([N+](=O)[O-])cc2)cc1", "note": "(centres undefined)", "IFI": 23.7}, {"smiles": "Cc1ccc(NC(=O)Nc2ccc(Cl)c(C(F)(F)F)c2)cc1-c1ccc(C(=O)Nc2ccncc2)cc1", "IFI": 18.3}, {"smiles": "CN1CCN(c2nsc3ccc(-c4ccc(OCCN5CCCC5)cc4)cc23)CC1", "IFI": 12.2}, {"smiles": "CC(C)COc1ccc2ccccc2c1CNCCCCCCNCc1c(OCC(C)C)ccc2ccccc12", "IFI": 22.9}, {"smiles": "O=C(Nc1ccc(Cl)cc1)Nc1ccc2nonc2c1", "IFI": 12.8}, {"smiles": "COc1ccc(Cl)cc1C(=O)Nc1ccc(-c2nc3ccccc3[nH]2)cc1", "IFI": 6.52}, {"smiles": "Oc1ccc2ccccc2c1C=NNc1nc(=Nc2ccccc2)nc(N2CCOCC2)[nH]1", "IFI": 3.68}, {"smiles": "Nc1c2ccccc2nc2cc([N+](=O)[O-])ccc12", "IFI": 6.92}, {"smiles": "COc1ccc(CC2(c3ccc(F)cc3)N=C(N)N(CCCc3ccc(F)c(F)c3)C2=O)cc1", "note": "(centres undefined)", "IFI": 20}, {"smiles": "CC(C)C(=O)NC(c1ccc(N(C)C)cc1)c1cc(Cl)c2cccnc2c1O", "note": "(centres undefined)", "IFI": 5.38}, {"smiles": "CCOC(=O)c1ccc(-c2cnc(N)c(-c3nc4cccc(C)c4[nH]3)c2)cc1", "IFI": 0.69}, {"smiles": "c1ccc2c(NCCCCCCCCNc3ccnc4ccccc34)ccnc2c1", "IFI": 8.27}, {"smiles": "O=C(NC1CC1)c1cnc(N2CCC(Cc3ccccc3)CC2)c(Cl)c1", "IFI": 9.52}, {"smiles": "O=S(=O)(NCCN1CCCC1)c1ccc(-c2cccc(CNCc3ccsc3)c2)s1", "IFI": 6.9}, {"smiles": "CC(C)(C)c1ccc(CN2CCC(CNC(=O)c3cc(-c4cccc(Cl)c4)cs3)C2)cc1", "note": "(centres undefined)", "IFI": 12.2}, {"smiles": "COc1ccccc1CN1CCC(CNC(=O)c2cc(-c3ccc(N(C)C)cc3)cs2)C1", "note": "(centres undefined)", "IFI": 13.7}, {"smiles": "COc1cc2ccccc2c(OC)c1CCNCCCCNCCc1c(OC)cc2ccccc2c1OC", "IFI": 14.5}, {"smiles": "Cc1cc(NCCC(=O)NCCc2ccccc2)nc(NCCc2ccc(F)cc2)n1", "IFI": 4.55}, {"smiles": "O=C(NCC1Cc2cc(Oc3ccccc3)ccc2O1)c1ccc([N+](=O)[O-])o1", "note": "(centres undefined)", "IFI": 17.9}, {"smiles": "c1ccc2c(NCCCCCCCNc3ccnc4ccccc34)ccnc2c1", "IFI": 11.3}, {"smiles": "Cc1cccc(C)c1N1CCN(C2CCC(NC(=O)c3cc4ccccc4[nH]3)CC2)CC1", "note": "(centres undefined)", "IFI": 13.2}, {"smiles": "CCCCNC(=N)c1ccc(OCCCCCOc2ccc(C(=N)NCCCC)cc2)cc1", "IFI": 2.26}, {"smiles": "CC(C)C[C@H](NC(=O)c1cc2ccccc2s1)C(=O)N[C@H]1CCN(Cc2ccc(OC[C@@H]3CCCN3C)c(Cl)c2)C1", "IFI": 6.67}, {"smiles": "O=C(Nc1ccc(-c2cccc(-c3nc4cc(C(F)(F)F)ccc4[nH]3)c2)cc1)c1ccoc1", "IFI": 7.08}, {"smiles": "COc1c(Br)cc(Br)cc1-c1ccc(CN2C3CCCC2CCC3)[nH]1", "IFI": 6.82}, {"smiles": "CC(C)(C)OC(=O)N[C@@H](Cc1ccccc1)C(=O)Nc1cccc(-c2cccc(NC(=O)[C@H](Cc3ccccc3)NC(=O)OC(C)(C)C)c2)c1", "IFI": 0.72}, {"smiles": "Cc1ccc(NC(=O)Nc2cccc(Cl)c2)cc1-c1ccc(C(=O)Nc2ccncc2)cc1", "IFI": 25.4}, {"smiles": "CCC(COCc1ccc(Cl)cc1)N(C)CCN(C)C(CC)COCc1ccc(Cl)cc1", "note": "(centres undefined)", "IFI": 19.6}, {"smiles": "CCC(C)c1ccc(NC(=O)Nc2ccnc3ccccc23)cc1", "note": "(centres undefined)", "IFI": 10.2}, {"smiles": "O=C(Nc1ccc(C(=O)Nc2ccc(C3=NCCN3)cc2)cc1)Nc1ccc(C2=NCCN2)cc1", "IFI": 5.84}, {"smiles": "NS(=O)(=O)c1cccc(Nc2nc(N[C@@H]3CCNC3)nc3cc[nH]c(=O)c23)c1", "IFI": 18.2}, {"smiles": "Fc1ccc(NC(S)=NN=Cc2ccccn2)cc1", "IFI": 7.48}, {"smiles": "COc1cccc2c1CCN(CCN1CCC(NC(=O)c3ccc(-c4cccc(Cl)c4Cl)cc3)CC1)C2", "IFI": 7.63}, {"smiles": "COc1ccccc1CNc1ccnc(N2CC(Oc3ccc(F)cc3)C2)n1", "IFI": 4}, {"smiles": "COc1ccc2c(c1CCNCCCCNCCc1c(OC)ccc3c1CCCC3)CCCC2", "IFI": 18.3}, {"smiles": "CCNc1cc(C)nc(Nc2ccccc2)n1", "IFI": 2.94}, {"smiles": "Cc1ccc(C)c(S(=O)(=O)Nc2ccc(Br)cc2C(=O)Nc2cccc(C(F)(F)F)c2)c1", "IFI": 21.1}, {"smiles": "O=S(=O)(c1c(Cl)cc(Cl)cc1Cl)N1CCCCC(c2ccc(C(F)(F)F)cc2)=N1", "IFI": 1.5}, {"smiles": "O=S(=O)(NCCN1CCCC1)c1ccc(-c2cccc(CNCCc3cccs3)c2)cc1", "IFI": 9.52}, {"smiles": "O=C(Oc1ccc(C2CNCCc3c2cc(OC(=O)c2ccc(O)cc2)c(OC(=O)c2ccc(O)cc2)c3Cl)cc1)c1ccc(O)cc1", "note": "(centres undefined)", "IFI": 5.07}, {"smiles": "CCc1cn(CCOC)c2ccc(C(=O)N[C@@H](Cc3ccccc3)[C@H](O)CNC(C)(C)CCCC(C)C)cc12", "IFI": 5.07}, {"smiles": "Oc1ccc(CCNc2nc(NCCCOc3cccc(CN4CCCCC4)c3Cl)nc(N3CCNCC3)n2)cc1", "IFI": 4.69}, {"smiles": "CN1CC[C@@H](Oc2cc(NC(=O)Nc3ccc(Cl)c(C(F)(F)F)c3)ccc2Cl)C1", "IFI": 7.63}, {"smiles": "Cc1ccccc1C(O)CNc1ccnc(Nc2cccc(C#N)c2)n1", "note": "(centres undefined)", "IFI": 7.69}, {"smiles": "Cc1cc(=O)c(-c2ccc(Oc3cccc(OC(F)(F)F)c3)cc2)c(C)[nH]1", "IFI": 3.76}, {"smiles": "COc1ccc(-c2nccc(NC(=N)NCc3ccccc3)n2)cc1", "IFI": 10.7}, {"smiles": "CN(C)Cc1cccc(-c2cnc(N)c(-c3nc4cc(S(C)(=O)=O)ccc4[nH]3)c2)c1", "IFI": 7.41}, {"smiles": "CCn1c(-c2nonc2N)nc2c(-c3cccc(Cl)c3)ncc(OCCCNCc3cnc(C)nc3N)c21", "IFI": 7.62}, {"smiles": "CCN(CCCN1CCCCC1)c1cc(C)nc(Nc2ccc(Cl)cc2C)n1", "IFI": 5}, {"smiles": "COc1cc2ccccc2c(CNCCCCCCNCc2c(OC)c(OC)cc3ccccc23)c1OC", "IFI": 12.1}, {"smiles": "COc1cccc2c(NN=Cc3cccc(Cl)c3)ccnc12", "IFI": 3.62}, {"smiles": "COc1ccc(Nc2c3ccc(Cl)cc3nc3ccc(OC)cc23)cc1", "IFI": 5.11}, {"smiles": "Nc1nccc2ccc(-c3cccc(OCc4ccccc4)c3)cc12", "IFI": 19.8}, {"smiles": "CC(=O)Oc1c(Cl)c(C)nc(C)c1-c1ccc(Oc2ccc(OC(F)(F)F)cc2)cc1", "IFI": 6.35}, {"smiles": "FC(F)(F)COc1ccc2ccccc2c1CCNCCCCNCCc1c(OCC(F)(F)F)ccc2ccccc12", "IFI": 23.4}, {"smiles": "CCc1cn(CC(=O)N(CCOc2ccc(-c3ccc(C(F)(F)F)cc3)cc2)CCN(CC)CC)c(SCc2ccc(F)cc2)nc1=O", "IFI": 6.34}, {"smiles": "CC(C)(C)c1ccc(NC(=O)c2ccc(CN3CCCN(Cc4ccc(F)cc4)CC3)cc2)cc1", "IFI": 15.6}]}]}
